C diff growth: C. difficile growth inhibition; growth activity, negative = inhibition, % at 16 µg/mL (by protocol); Clostridium difficile clinical isolate growth, OD600, 24 h; active compounds read low; 86,000 compounds, 0.25% hits;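 active = mean growth activity at or below -80% and every replicate also at or below -80%; inconclusive = mean at or below -80% but some replicate above -80%; inactive = mean growth activity above -80%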;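 also: 0% = DMSO wells and -100% = levofloxacin 16 µg/mL wells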
T cruzi growth-1: inhibitors of T. cruzi proliferation; inhibition, % at 8.34 µM; T. cruzi beta-gal in NIH3T3, GalScreen luminescence, 90 h; 77,000 compounds, 5.9% hits;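 active = mean inhibition above about 93%, with at least 55% of replicates each passing it, limit read from the data, passing the limit was not always enough; inconclusive = only one of those two conditions holds; inactive = neither condition holds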
Pf Dd2 growth: P. falciparum Dd2 growth inhibition; SYBR Green, 72 h; active compounds read low; activity change, % at 10 µM; 94,000 compounds, 2.3% hits; in the data active = activity change below about -80%; inconclusive = no clear call, values can overlap the other calls
T cruzi growth-2: inhibitors of T. cruzi proliferation; shares compounds with T cruzi growth-1; T. cruzi beta-gal in NIH3T3, GalScreen luminescence, 90 h; inhibition, % at 8.35 µM; 5,600 compounds, 72% hits; AID 651739;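 active = mean replicate inhibition above about 95% and at least 55% of replicates individually reaching it, limit read from the data; inconclusive = only one of the two criteria is met; inactive = neither criterion is met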
T cruzi growth-3: blocks T. cruzi growth in NIH3T3 host cells; inhibition, % at 2.09 µM; AID 651740; 5,600 compounds, 21% hits; shares compounds with T cruzi growth-1; T. cruzi beta-gal in NIH3T3, GalScreen luminescence, 90 h;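 active = mean inhibition above about 95%, with at least 55% of replicates also reaching it, limit read from the data; inconclusive = meets just one of the two conditions; inactive = meets neither condition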;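 also: plate controls were neutral control median for no effect and positive control median for full effect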
NIH3T3 tox: NIH/3T3 (mouse) viability loss. cytotoxicity (signal decrease), % at 8.35 µM. shares compounds with T cruzi growth-1. 5,600 compounds, 14% hits. NIH/3T3 viability, CellTiter-Glo ATP luminescence, 90 h. AID 651742;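 active = mean signal decrease across replicates above about 35% based on untreated-well scatter, with enough replicates individually passing, limit read from the data; inconclusive = no rule stated though some were filed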;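 also: 0% = median of neutral control wells and 100% = median of positive control wells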
NIH3T3 tox 2: NIH/3T3 (mouse) viability loss. 5,600 compounds, 56% hits. AID 651744. shares compounds with T cruzi growth-1. inhibition, % at 24.9 µM. NIH/3T3 viability, CellTiter-Glo ATP luminescence, 90 h;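 active = mean loss of cell viability signal at or above a set limit, and enough replicates individually reaching it; inconclusive = meets only the mean limit or only the replicate share; inactive = meets neither condition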;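 also: 0% = median of neutral control wells and 100% = median of positive control wells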
Numbers without * were called inactive. Compounds with a hit are over-represented: about 6.7% of the library has one in this group of screens.

Screening OC[C@@H]1[C@H](c2ccc(-c3cccc(F)c3)cc2)[C@@H]2CN(CCC(F)(F)F)CCCCN12 returned C diff growth 22.9, T cruzi growth-1 90.8 and Pf Dd2 growth -10.9.
CCS(=O)(=O)N1CCCCN2[C@H](C1)[C@@H](c1ccc(-c3ccccc3C)cc1)[C@@H]2CO was read as C diff growth -11.4, T cruzi growth-1 74.1 and Pf Dd2 growth 16.3.
For COc1ccc(S(=O)(=O)Nc2ccc3c(c2)CC(=O)N([C@H](C)CO)C[C@H](C)[C@@H](CN(C)Cc2ccc(C(=O)O)cc2)O3)cc1 the results were C diff growth 0.1 and Pf Dd2 growth 11.2.
`COc1cccc(C#Cc2ccc([C@@H]3[C@H](C#N)N(C(=O)C4CC4)[C@H]3CO)cc2)c1` gave C diff growth -9.2, T cruzi growth-1 inconclusive, Pf Dd2 growth -40.3, T cruzi growth-2 93.8, T cruzi growth-3 111.6*, NIH3T3 tox 7.6 and NIH3T3 tox 2 24.8*.
Screening O=C(C[C@H]1CC[C@H]2[C@@H](COC[C@@H](O)CN2Cc2cc(F)ccc2F)O1)N1CCc2ccccc2C1 returned C diff growth 13.0, T cruzi growth-1 32.0 and Pf Dd2 growth -6.6.
Screening Cc1noc(C)c1NC(=O)N(C)C[C@@H]1Oc2cc(C#CCC3CCCC3)ccc2S(=O)(=O)N([C@@H](C)CO)C[C@H]1C returned C diff growth 4.1 and Pf Dd2 growth -11.0.
`Cc1ccc(S(=O)(=O)Nc2ccc3c(c2)C(=O)N([C@@H](C)CO)C[C@@H](C)[C@@H](CN(C)C(=O)Nc2ccc(C(F)(F)F)cc2)OCCCC[C@@H](C)O3)cc1` gave C diff growth 6.2, T cruzi growth-1 98.0*, Pf Dd2 growth -39.6, T cruzi growth-2 104.3*, T cruzi growth-3 111.9*, NIH3T3 tox 21.6 and NIH3T3 tox 2 12.9.
C[C@@H]1CN([C@@H](C)CO)S(=O)(=O)c2ccc(-c3cccc(F)c3)cc2O[C@H]1CN(C)C(=O)Nc1cc(F)ccc1F was read as C diff growth 1.5, T cruzi growth-1 114.9*, Pf Dd2 growth -43.6, T cruzi growth-2 101.1*, T cruzi growth-3 63.0, NIH3T3 tox 50.5* and NIH3T3 tox 2 57.0*.
Screening C[C@H](CO)N1C[C@H](C)[C@H](CN(C)C(=O)Nc2ccccc2)Oc2ncc(C#CC(C)(C)O)cc2C1=O returned C diff growth -1.6, T cruzi growth-1 -12.3 and Pf Dd2 growth 21.4.
For N#C[C@@H]1[C@@H](c2ccc(-c3ccccc3)cc2)[C@@H](CO)N1C(=O)Cc1ccncc1 the results were C diff growth -1.8, T cruzi growth-1 92.7 and Pf Dd2 growth -7.8.
CN1c2ccc(C#Cc3cccnc3)cc2[C@@H]2[C@@H](CCN2S(=O)(=O)c2cccc(F)c2)[C@H]1CO was read as C diff growth -4.2, T cruzi growth-1 37.4 and Pf Dd2 growth -50.6.
COc1ccc(S(=O)(=O)Nc2cccc3c2O[C@@H](CN(C)Cc2ccc(C(=O)Nc4ccccc4N)cc2)[C@@H](C)CN([C@H](C)CO)C3=O)cc1 was read as C diff growth 5.1 and Pf Dd2 growth -75.7.
C[C@H]1CCCCO[C@@H](CN(C)Cc2ccncc2)[C@@H](C)CN([C@@H](C)CO)C(=O)c2cc(NC(=O)Cc3ccccc3)ccc2O1 was read as C diff growth -0.2, T cruzi growth-1 99.1*, Pf Dd2 growth -54.5, T cruzi growth-2 103.6*, T cruzi growth-3 86.0, NIH3T3 tox -27.2 and NIH3T3 tox 2 -15.9.
For COc1ccc(S(=O)(=O)Nc2ccc3c(c2)C(=O)N([C@@H](C)CO)C[C@@H](C)[C@@H](CN(C)C(=O)c2ccccc2)OCCCC[C@H](C)O3)cc1 the results were C diff growth 12.0, T cruzi growth-1 15.1 and Pf Dd2 growth -23.7.
`CCCNC(=O)[C@@H]1[C@@H](CO)[C@@H]2Cn3c(cccc3=O)[C@@H]2N1CC1CCCCC1` gave C diff growth 4.9, T cruzi growth-1 1.6 and Pf Dd2 growth 2.4.
CCCC(=O)N1CCC2(CC1)CN(Cc1nccs1)[C@H](CO)c1[nH]c3cc(OC)ccc3c12 was read as C diff growth -7.2 and Pf Dd2 growth -43.1.
`CCCC#Cc1ccc2c(c1)O[C@@H](CN(C)S(=O)(=O)c1cccc(F)c1)[C@@H](C)CN([C@@H](C)CO)S2(=O)=O` gave C diff growth 13.2, T cruzi growth-1 121.5*, Pf Dd2 growth -55.1, T cruzi growth-2 104.9*, T cruzi growth-3 102.4*, NIH3T3 tox 19.6 and NIH3T3 tox 2 83.8*.
For COc1cccc(S(=O)(=O)N(C)C[C@H]2Oc3cc(C#CCC(C)C)ccc3S(=O)(=O)N([C@@H](C)CO)C[C@@H]2C)c1 the results were C diff growth 2.0, T cruzi growth-1 74.2 and Pf Dd2 growth inconclusive.
O=C(C[C@@H]1CC[C@H]2[C@@H](COC[C@@H](O)CN2Cc2ccc(Oc3ccccc3)cc2)O1)Nc1nccs1 was read as C diff growth 41.3, T cruzi growth-1 116.6*, Pf Dd2 growth -58.0, T cruzi growth-2 101.2*, T cruzi growth-3 55.1, NIH3T3 tox 24.1 and NIH3T3 tox 2 97.4*.
C[C@H](CO)N1C[C@H](C)[C@H](CN(C)S(=O)(=O)c2ccc(F)cc2)Oc2ncc(C#Cc3ccccc3)cc2C1=O was read as T cruzi growth-1 106.3*, Pf Dd2 growth -66.7, T cruzi growth-2 inconclusive, T cruzi growth-3 77.5, NIH3T3 tox 7.3 and NIH3T3 tox 2 28.1*.
Screening Cc1ccc(S(=O)(=O)N(C)C[C@@H]2Oc3ncc(C#Cc4ccc(C(F)(F)F)cc4)cc3C(=O)N([C@H](C)CO)C[C@@H]2C)cc1 returned T cruzi growth-1 inconclusive, Pf Dd2 growth -44.8, T cruzi growth-2 89.1, T cruzi growth-3 112.0*, NIH3T3 tox 33.7 and NIH3T3 tox 2 38.8*.
`Cc1noc(C)c1S(=O)(=O)N(C)C[C@H]1OCCCC[C@H](C)Oc2ccc(NC(=O)Nc3ccc4c(c3)OCO4)cc2C(=O)N([C@@H](C)CO)C[C@@H]1C` gave C diff growth -6.7, T cruzi growth-1 inconclusive, Pf Dd2 growth -78.1, T cruzi growth-2 106.0*, T cruzi growth-3 4.0, NIH3T3 tox 0.0 and NIH3T3 tox 2 -2.6.
`O=C(c1ccncc1)N1C[C@@H]2N[C@H](C1)C2c1ccc(/C=C/c2ccccc2)cc1` (stereo partly drawn) gave C diff growth -1.3 and Pf Dd2 growth 1.9.
